The list is not random: actives were taken first. Their share in the collection is about 11%.
HEK cytotox – Cytotoxic Profiling in HEK 293 Cell Line of Diverse Libraries Using Quantitative High-Throughput Screening | HEK 293 viability, ATP luminescence (CellTiter-Glo), 48-72 h | hit rate 6.6% among 94,000 | Potency, µM (doses to about 115 µM), inactives show at the highest dose activity change, negative = cytotoxicity, usual class: inhibitors; note: % is set by controls: 0 for no effect and ±100 for the full control effect; nearly all actives have a fitted effect of over 60% in size
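HEK 293 seeded at 250 cells/well receive compound via pintool. After 48 or 72 hr at 37 degree Celsius, 5% CO2 and 95% humidity, CellTiter-Glo is dispensed and luminescence read following 10 min at room temperature.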
NPR1 antag – Natriuretic polypeptide receptor (hNpr1) antagonism - Primary qHTS. Atrial natriuretic peptide receptor 1 (Homo sapiens), P16066. Potency, µM (highest dose often 46.3 µM), without a hit: at the highest dose activity change, negative = inhibition, usual class: inhibitors. AID 1347048, 2019. HEK293 hNpr1 GloSensor cGMP, ANP-stimulated luminescence. hit rate 1.6% among 76,000; calls by dose curve; note: % is set by controls: 0 for no effect and ±100 for the full control effect; nearly all actives have a fitted effect of over 60% in size
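Compound pre-incubated 30 min at room temperature on GloSensor-loaded HEK293 cells stably carrying hNpr1 and the pGS-40F cGMP biosensor. Stimulation uses hNppA at 0.1 nM final; luminescence is taken at baseline and 20 min post-agonist.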
3T3 cytotox – Cytotoxic Profiling in NIH 3T3 Cell Line of Diverse Libraries Using Quantitative High-Throughput Screening | NIH 3T3 viability, CellTiter-Glo ATP luminescence, 48-72 h | Potency, µM (titrated, usually from 96.7 µM), inactives show at the highest dose activity change, negative = cytotoxicity, most hits filed as inhibitors | hit rate 4.3% among 94,000 | AID 1345082, 2018; note: % is set by controls: 0 for no effect and ±100 for the full control effect; nearly all actives have a fitted effect of over 55% in size
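Luminescent ATP readout (CellTiter-Glo, 10 min RT) after 48 or 72 hr compound exposure of NIH 3T3 cells seeded at 400 cells/well in 1536-well format; quantitative HTS.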
FLuc inh – Firefly luciferase inhibition profiling of diverse chemical library using quantitative high-throughput screening | purified P. pyralis luciferase, luminescence, biochemical | Potency, µM (titrated, usually from 115 µM), actives largely listed as inhibitors | hit rate 2.5% among 76,000; note: % is set by controls: 0 for no effect and ±100 for the full control effect; nearly all actives have a fitted effect of over 65% in size
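Luminescence read by CCD imager after adding enzyme (10nM final) to wells holding compound, titrated in qHTS. Substrates 10uM each D-luciferin and ATP; buffer 50mM Tris acetate pH 7.5, 10mM Mg acetate, Tween-20, BSA.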
Npr1 antag conf – Natriuretic polypeptide receptor (hNpr1) antagonism - Confirmation. HEK293 hNpr1 cGMP GloSensor luminescence, ANP-stimulated. hit rate 76% among 1,400. Potency, µM (titrated, usually from 57.6 µM), for inactives: top-dose activity change, negative = inhibition, usual class: inhibitors. AID 1347044, 2019. shares compounds with NPR1 antag; calls by dose curve; note: nearly all actives have a fitted effect of over 70% in size
NPR2 antag – Natriuretic polypeptide receptor (hNpr2) antagonism - Subtype selectivity assay; shares compounds with NPR1 antag; Potency, µM (doses to about 57.6 µM), for inactives: top-dose activity change, negative = inhibition, hits mostly inhibitors; HEK293 hNpr2 GloSensor cGMP luminescence, CNP-stimulated; hit rate 67% among 1,400; calls by dose curve; note: nearly all actives have a fitted effect of over 70% in size
FLuc counter – Natriuretic polypeptide receptor (hNpr1) antagonism - Confirmation firefly luciferase (FLuc) inhibition counterscreen. shares compounds with NPR1 antag. purified FLuc enzyme, luminescence, Km substrate. Potency, µM (series often up to 57.6 µM), inactives show top-dose activity change, negative = inhibition, most hits filed as inhibitors. hit rate 0.7% among 1,400; note: 0% is about no effect
GloSensor cGMP – Natriuretic polypeptide receptor (hNpr1) antagonism - Counterscreen GloSensor control cell line | shares compounds with NPR1 antag | hit rate 69% among 1,400 | Potency, µM (top dose mostly 57.6 µM), without a hit: top-dose activity change, negative = inhibition, most hits filed as inhibitors | HEK293 GloSensor cGMP, SNP-stimulated, luminescence; calls by dose curve; note: % is set by controls: 0 for no effect and ±100 for the full control effect; nearly all actives have a fitted effect of over 70% in size
* marks the source's active call; other numbers are inactive results; i = inactive; ? = inconclusive; . = no result shown; [ ] = remark or other dose. Unless noted, calls come from the whole dose curve; as a rule, active = well fitted curve in the direction sought with a large enough effect; inconclusive = small, poorly fitted or top-dose-only effect, or another doubt; inactive = no such curve, though single readings can be large; an effect the other way counts as inactive or inconclusive. Potency is the fitted concentration of half-maximal effect.

SMILES | HEK cytotox | NPR1 antag | 3T3 cytotox | FLuc inh | Npr1 antag conf | NPR2 antag | FLuc counter | GloSensor cGMP
COc1ccc(C(=O)N2CCN(c3cc(-c4ccc(F)cc4)[nH]n3)CC2)cc1 | ? | ? | ? | i | 22µM* | 24µM* | 3% | 27µM*
NC(=O)Cc1c[nH]c2ncc(-c3cccc(O)c3)cc12 | 4%[230 µM] | -2%[70.6 µM] | ? | ? | . | . | . | .
N#Cc1ccc(C(=O)NC2CCN(c3cc(-c4ccc(Cl)cc4)[nH]n3)CC2)cc1 | ? | ? | -20% | i | ? | ? | -2% | ?
COc1cccc(CC(=O)NC2CCN(c3cc(-c4ccc(Cl)cc4)[nH]n3)CC2)c1 | -30% | ? | -24% | i | ? | ? | -3% | ?
Cc1nc2c(c(-c3ccc(O)cc3)n1)CN(Cc1ccccn1)CC2 | -1%[172 µM] | 0%[70.6 µM] | -12%[138 µM] | i | . | . | . | .
CN(C)CCNC(=O)c1ccnc(-c2nnc3ccc(N(C)c4ccccc4)nn23)c1 | ? | 0%[70.6 µM] | ? | i | . | . | . | .
CCC(C)NC(=O)N1CC(Oc2ccc(-c3noc(C4CCOCC4)n3)cc2)C1 (centres undefined) | ? | 7.9µM* | ? | i | 5.4µM* | 6.1µM* | -8% | 4.8µM*
CC(=O)Nc1ccc(CN2C(=O)OC3(CCN(C(=O)c4cccc(C#N)c4)CC3)C2(C)c2ccccc2)cc1 (centres undefined) | -16% | -6% | ? | i | . | . | . | .
Cc1ccc(C2Cn3nnc(-c4noc(-c5nn(C)c6ccccc56)n4)c3CO2)cc1 (centres undefined) | 3% | 9% | -3% | i | . | . | . | .
N#Cc1cccc(CN[C@H]2CO[C@H]3[C@@H]2OC[C@H]3OC(=O)Nc2ccc(Oc3ccccc3)cc2)c1 | ? | 18µM* | ? | i | 22µM* | 22µM* | -9% | 19µM*
COc1cccc(S(=O)(=O)N2CCC3(CC2)C(OC)CN3c2cccc(F)c2)c1 (centres undefined) | -13% | -2% | -12% | i | . | . | . | .
CCN1c2cc(C(=O)Nc3ccc(Br)cc3)ccc2C(=O)N2CCCCC21 (centres undefined) | ? | -10% | ? | i | . | . | . | .
O=C(c1nnn2c1COC(c1ccc(Cl)cc1)C2)N1CCN(C(=O)c2c(F)cccc2F)CC1 (centres undefined) | ? | ? | ? | i | ? | ? | 0% | ?
O=C(NC[C@H]1O[C@@H](CO)[C@@H](O)[C@H]1N1CCCCC1)c1ccccc1 | 2%[172 µM] | -2%[70.6 µM] | 5%[174 µM] | i | . | . | . | .
O=C(c1ccc(F)c(Cl)c1)N1CCN(C(=O)c2nnn3c2COC(c2ccccc2)C3)CC1 (centres undefined) | ? | 13µM* | ? | i | 22µM* | 24µM* | 1% | 22µM*
Cc1ccc(C2Cn3nnc(-c4noc(-c5ccoc5)n4)c3CO2)cc1 (centres undefined) | 14% | ? | i | i | ? | ? | 0% | -3%
COc1ccc2ccc(OCc3nc(C(=O)N4CCNC(=O)C4C)co3)cc2c1 (centres undefined) | ? | 11µM* | ? | i | 24µM* | 22µM* | -5% | 22µM*
COc1ccc(C2(C(=O)N3CCC(Cc4nc(-c5ccc(F)cc5)no4)CC3)CC2)cc1 | ? | 5.6µM* | ? | i | 4.8µM* | 6.1µM* | 0% | 6.1µM*
COc1cccc(CN2CCC(Oc3ccc(-c4noc(C5CC5)n4)cc3)C2)c1 (centres undefined) | 40µM* | 11µM* | ? | i | ? | ? | -19% | 27µM*
O=C(c1ccccc1Cl)N1CCN(CCCn2nc3n(c2=O)CCCC3)CC1 | -12% | . | -23% | . | . | . | . | .
CC(C(=O)N1CCCN(c2cc(-c3ccccc3)[nH]n2)CC1)c1ccccc1 (centres undefined) | ? | -19% | ? | i | . | . | . | .
O[C@@H]1C[C@@H](c2nc(-c3ccccc3)no2)N(Cc2ccccc2)C1 | -13%[172 µM] | -6%[70.6 µM] | ? | i | . | . | . | .
Cc1ccc(CN2CCCN(Cc3ccncc3)C(c3ccccc3)CC(=O)NCC2)o1 (centres undefined) | ? | -5% | ? | i | . | . | . | .
Cn1ccc2c(C(=O)NCc3cccnc3)nc(Nc3ccccc3)cc21 | 63µM* | ? | ? | i | 35µM* | 35µM* | -24%[86.2 µM] | 31µM*
CCOc1ccc(CN2CCN(c3nc4ccccc4o3)CC2CCO)cc1 (centres undefined) | 35µM* | 14µM* | -17% | i | 22µM* | 24µM* | -2% | 22µM*
SMILES | HEK cytotox | NPR1 antag | 3T3 cytotox | FLuc inh | Npr1 antag conf | NPR2 antag | FLuc counter | GloSensor cGMP
Cc1nn2c(c1-c1ccccc1OCc1ccccc1)N(C(=O)COc1ccccc1)CCC2 | 40µM* | ? | 11µM* | i | 17µM* | 12µM* | -1% | -21%
COc1cccc(-c2noc(CC3CCN(C(=O)c4ccc(N(C)C)cc4)CC3)n2)c1 | ? | 10µM* | -17% | i | 14µM* | 15µM* | -18% | 11µM*
CCc1ccc(C(=O)NC2CCN(c3cc(-c4ccc(F)cc4)[nH]n3)C2)cc1 (centres undefined) | ? | -15% | ? | i | . | . | . | .
COc1ccc(C2(C(=O)N3CCC(Cc4nc(-c5ccccc5)no4)CC3)CC2)cc1 | ? | 7.9µM* | ? | i | 7.7µM* | 9.7µM* | 0% | 9.7µM*
COCCNC(=O)[C@@H]1C[C@@H](O)CN1C1CCN(C(=O)c2ccc(C(C)C)cc2)CC1 | 2% | 3% | -9% | i | . | . | . | .
O=C(c1ccc(F)cc1F)N1CCC2(CC1)N=C(c1ccc(Cl)cc1)NO2 | ? | 14µM* | ? | i | 24µM* | 24µM* | -4% | 22µM*
O=C(Nc1ccc2c(c1)OCCO2)N1CCN(C(=O)N2CC3CC(C2)[C@H]2CCCC(=O)N2C3)CC1 (some centres undefined) | 14% | 2% | 3% | i | . | . | . | .
O=C(C1CC1)N1CC(Oc2ccc(-c3noc(C4CCOCC4)n3)cc2)C1 | ? | 10µM* | ? | i | 9.7µM* | 11µM* | -11% | 9.7µM*
COc1ccc(CCNC(=O)C2CCN(c3cn[nH]c(=O)c3)C2)cc1OC (centres undefined) | i | 3% | i | i | . | . | . | .
O=C(O)c1ccc(-c2ncccn2)cc1 | -1%[230 µM] | . | 0%[174 µM] | . | . | . | . | .
